Data on 17 compounds can be found in PubChem BioAssay (NCI).

Among the test systems are T-47D breast; BT-549 breast; SW-620 colon; MCF7 breast; HCT-116 colon; HCC-2998 colon; KM12 colon; MDA-MB-435 melanoma.
Holding throughout (assay): NCI-60 one-dose screen, 48 h (100 = growth as untreated, 0 = no growth, -100 = all killed)
What all share (conditions): 10 µM unless noted

Molecules are shown by their SMILES. The panel holds about 83,000 compounds, 20% with a hit somewhere; the sample as a whole holds those more often.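 Compound tested at a single concentration for 48 hours in 96-well plates; a percent growth value below 10 was scored as active.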 Unmarked numbers belong to inactive results. Activity calls are given as the source filed them.

Regarding `COc1ccc(C2=NN(C(C)=O)C(c3cccc(Nc4ccnc5cc(Cl)ccc45)c3)C2)cc1` (stereo not drawn), the growth in the assay on T-47D breast is 37.5%; in the assay on BT-549 breast it was 50.4%; with SW-620 colon it was 74.4%; in the assay on MCF7 breast, 37.4%; in the assay with HCT-116 colon, 44.3%; with HCC-2998 colon, 83.1%. Besides, the growth in the assay with KM12 colon was 54.1%.
Consider `COC(=O)CC1=C(c2ccc([N+](=O)[O-])cc2)CCC1=O`, for which the growth in the assay on T-47D breast is 101%; with BT-549 breast it was 110%; in the assay on SW-620 colon, 101%; in the assay with MCF7 breast it was 104%; in the assay on HCT-116 colon it was 112%; in the assay with HCC-2998 colon, 109%. The growth in the assay with KM12 colon was 107%.
As to `CSc1nc(Nc2ccc(S(=O)(=O)Nc3ccon3)cc2)c(C#N)c(-c2ccc(Cl)cc2)n1`, the growth in the assay on T-47D breast is 97%; in the assay on BT-549 breast, 90.5%; with MDA-MB-435 melanoma, 97.9%; in the assay on MCF7 breast, 94.3%; in the assay with HCT-116 colon it was 65.8%; in the assay with HCC-2998 colon, 94.4%. Further, the growth in the assay with KM12 colon is 104%.
Regarding `N#Cc1c(-c2ccccc2)cc(-c2ccccc2)n(CCCC(=O)O)c1=O`, the growth in the assay with T-47D breast was 89.1%; in the assay with BT-549 breast it was 83.6%; with MDA-MB-435 melanoma, 104%; in the assay with MCF7 breast it was 60%; in the assay on HCT-116 colon, 93%; in the assay on HCC-2998 colon it was 103%. In addition, the growth with KM12 colon is 103%.
For `O=C1CSC(c2ccccc2Cl)N1c1nnc(Cn2nnc3ccccc32)o1` (stereo not drawn), the growth is 50.5% in the assay with T-47D breast; 98.9% with BT-549 breast; 93.2% with SW-620 colon; 86.8% with MCF7 breast; 60.1% in the assay with HCT-116 colon; 86.4% with HCC-2998 colon. In addition, the growth in the assay on KM12 colon is 77.1%.
`Nc1nc2c(nnn2Cc2ccc(Cl)c(Cl)c2)c(=O)[nH]1`: the growth in the assay with T-47D breast is 84.3%; with BT-549 breast it was 99.4%; in the assay with SW-620 colon, 99.9%; in the assay with MCF7 breast, 93.7%; in the assay on HCT-116 colon, 104%; in the assay on HCC-2998 colon, 116%. Moreover, in the assay on KM12 colon, the growth is 90.2%.
With `Nc1ccc(N=Nc2ccccc2)cc1[N+](=O)[O-]`, the growth is 59.8% with T-47D breast; 85.4% in the assay with BT-549 breast; 93.1% with SW-620 colon; 24.1% in the assay on MCF7 breast; 91.4% with HCT-116 colon; 103% with HCC-2998 colon. Moreover, the growth in the assay with KM12 colon is 53.2%.
Regarding `CN(C)CCC(=O)Nc1ccc(-n2cc(-c3cccc(NC(=S)Nc4cccc(-c5cn(-c6ccc(NC(=O)CCN(C)C)cc6)nn5)c4)c3)nn2)cc1`, the growth in the assay with T-47D breast is 69.1%; with BT-549 breast, 81.6%; in the assay with MDA-MB-435 melanoma, 110%; with MCF7 breast, 5.07% (active); with HCT-116 colon, 26.7%; in the assay on HCC-2998 colon, 101%. Further, the growth with KM12 colon is 56.3%.
In the case of `FCc1ncc(-c2ccc(C(F)(F)F)cc2)c(NC2CCCCCC2)n1`, the growth was -10.9% [100 µM] (active) in the assay on T-47D breast; -50.1% [100 µM] (active) in the assay with BT-549 breast; -6.34% [100 µM] (active) with MDA-MB-435 melanoma; 1.01% [100 µM] (active) in the assay with MCF7 breast; -2.53% [100 µM] (active) in the assay on HCT-116 colon; 13.4% [100 µM] in the assay on HCC-2998 colon. For the same compound, in the assay on KM12 colon, the growth was -59.8% [100 µM] (active).
`CSc1nc2nc3c(nc2c(=O)n1C)C(=O)c1ccccc1C3=O`: the growth was -45.3% (active) with T-47D breast; -94.8% (active) in the assay with BT-549 breast; -83.6% (active) with MDA-MB-435 melanoma; -62.2% (active) with MCF7 breast; -37.6% (active) in the assay with HCT-116 colon; -70.1% (active) in the assay on HCC-2998 colon. Besides, in the assay on KM12 colon, the growth is -64.2% (active).
`CNc1nc(NC2CCCC2)nc(Sc2ccc(OC)cc2)n1`: the growth with T-47D breast was 27.3% [100 µM]; in the assay on BT-549 breast, 7.66% [100 µM] (active); with MDA-MB-435 melanoma it was 0.45% [100 µM] (active); in the assay with MCF7 breast it was 30.9% [100 µM]; in the assay with HCT-116 colon it was 0.657% [100 µM] (active); in the assay on HCC-2998 colon, 38% [100 µM]. Further, the growth in the assay with KM12 colon is 1.94% [100 µM] (active).
Regarding `COc1cc(/C=N/NC(=O)c2ccc(C(F)(F)F)nc2Nc2ccc(Cl)cc2C)ccc1O`, the growth with T-47D breast was 33.7%; with BT-549 breast, 16%; in the assay with SW-620 colon, 26.2%; with MCF7 breast it was 27.8%; in the assay with HCT-116 colon, 11.3%; with HCC-2998 colon it was 42.8%. Moreover, in the assay on KM12 colon, the growth was 24.5%.
In the case of `CCOC(=O)C1=CCC(n2cc(C)c(=O)[nH]c2=O)O1` (stereo not drawn), the growth with T-47D breast was 99.1%; in the assay on BT-549 breast, 120%; with SW-620 colon it was 105%; in the assay with MCF7 breast it was 119%; with HCT-116 colon, 102%; with HCC-2998 colon, 110%. Moreover, the growth with KM12 colon was 96%.
As for `N#Cc1c(-c2ccccc2)cc(-c2ccccc2)n(CC(=O)O)c1=O`, the growth was 45.3% in the assay with T-47D breast; 25.8% in the assay with BT-549 breast; -10.6% (active) with MDA-MB-435 melanoma; 34.8% with MCF7 breast; 39.2% with HCT-116 colon; 82.4% with HCC-2998 colon. The growth in the assay on KM12 colon was 41.3%.
For the compound `Nc1nc(SCc2cccnc2)c2ncn(C3OC(CO)C(O)C3O)c2n1` (stereo not drawn), the growth in the assay on T-47D breast is 110%; in the assay on BT-549 breast, 98.1%; in the assay on MDA-MB-435 melanoma, 104%; in the assay on MCF7 breast, 94.9%; in the assay on HCT-116 colon, 93.8%; in the assay with HCC-2998 colon it was 96.6%. Moreover, the growth with KM12 colon is 98.4%.
With `COc1ccc(CCN2C(=O)CCC3=C2CCCC3=O)cc1OC`, the growth in the assay on T-47D breast was 104%; in the assay with BT-549 breast, 104%; in the assay with SW-620 colon, 107%; in the assay with MCF7 breast it was 92.6%; in the assay on HCT-116 colon, 100%; in the assay on HCC-2998 colon, 103%.
Take `CCCCOP(=O)(OCCCC)C(C(=O)OCC)C(CC(=O)OCC)C(=O)OCC` (stereo not drawn): the growth with T-47D breast was 114%; with BT-549 breast, 114%; with MDA-MB-435 melanoma, 104%; with MCF7 breast it was 93.1%; in the assay on HCT-116 colon, 112%; in the assay on HCC-2998 colon it was 109%. Further, the growth with KM12 colon was 111%.
